TRHR agonist = TRH receptor (human) agonism | P34981 | 0.18% of 360,000 active | activation, % at 2 µM | TRHR cells, calcium flux fluo-8, FDSS agonist mode
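Agonist-mode FDSS calcium read (Ex 480/Em 530, 1 s cycles) in 1536-well TRHR cells with fluo-8 dye, after 10-cycle baseline and 23 nL compound addition; TRH at EC20 (10 nM final) added afterwards for the enhancer phase.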
USP1-UAF1 inh = inhibitors of human USP1/UAF1 deubiquitinase; AID 743255; Potency, µM (titrated, usually from 57.1 µM), usual class: inhibitors; O94782; recombinant USP1/UAF1, Ub-Rhodamine cleavage fluorescence; 0.23% of 390,000 active; active = well fitted inhibition curve with a large enough effect; inconclusive = small, poorly fitted or top-dose-only effect; inactive = no such curve, though single readings can be large or run the other way; note: nearly all actives have a fitted effect of over 60% in size
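1 nM enzyme complex + cpd, 15 min RT; start with Ub-Rho 150nM final; kinetic fluorescence ex 480/em 540, 6 reads q60 s. Buffer 50mM HEPES pH 7.8, 0.5mM EDTA, 0.1 mg/ml BSA, 1mM TCEP, 0.01% Tween-20.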
D1 ag = human D1 receptor agonism; activation, % at 2 µM; P21728; HEK293 T-REx D1 cells, calcium flux, agonist mode; 1% of 360,000 active
Target sequence (P21728 whole entry, looked up): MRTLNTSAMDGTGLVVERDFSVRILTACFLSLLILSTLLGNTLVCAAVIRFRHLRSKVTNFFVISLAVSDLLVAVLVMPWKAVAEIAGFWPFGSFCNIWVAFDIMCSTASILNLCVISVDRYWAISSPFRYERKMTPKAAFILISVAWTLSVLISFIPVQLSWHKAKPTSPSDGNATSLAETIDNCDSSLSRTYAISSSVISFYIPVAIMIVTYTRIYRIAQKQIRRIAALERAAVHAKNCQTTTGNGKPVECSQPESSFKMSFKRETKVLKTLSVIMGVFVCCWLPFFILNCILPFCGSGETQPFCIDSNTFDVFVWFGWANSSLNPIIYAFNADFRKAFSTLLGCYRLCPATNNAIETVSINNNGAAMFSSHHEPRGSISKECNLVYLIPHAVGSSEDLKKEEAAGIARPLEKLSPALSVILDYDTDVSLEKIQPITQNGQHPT
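Agonism was scored from calcium flux recorded over 180 s (1 read/s) after pintool compound addition, following a 10-cycle baseline. Cells were inducible force-coupled HEK293 TREx D1, plated overnight at 30 C and loaded with no-wash calcium dye.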
TRHR PAM = allosterically enhances the human TRH receptor; P34981; TRHR cells, fluo-8 calcium fluorescence, EC20 TRH enhancement; enhancement, % at 2 µM; 0.66% of 360,000 active; AID 493056; in the data active = enhancement above about 30%
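TRHR-expressing cells loaded with fluo-8 calcium dye were read kinetically (ex 480/em 530) during compound addition, then stimulated with an EC20 of TRH (10 nM final). Enhancement of the Gq-mediated intracellular calcium response was scored.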
D1 PAM = human D1 dopamine receptor positive modulation; potentiation, % at 10 µM; 0.036% of 360,000 active; HEK293 TREx D1 cells, calcium flux, dopamine EC20 potentiation; in the data active = potentiation above about 30%
D1 antagonist = blocks dopamine activation of the human D1 receptor; P21728; HEK293 TREx D1 cells, calcium flux, dopamine EC80; active compounds read low; activity change, negative = inhibition, % at 10 µM; 3.2% of 360,000 active; in the data active = activity change below about -30%
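Allosteric or orthosteric antagonism assessed as attenuation of the calcium response to EC80 dopamine, added 180 s after compound, in induced HEK293 Trex D1 cells loaded with no-wash calcium dye.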
Large screens that a line does not name were inactive. In the library only some 4.4% were active in any assay of this set; here they are far more common. Cut-off read from the data, not from the text of the source, unless noted: active = activation above about 30%; inactive = the rest.

CCc1ccc(-n2c(SCC(=O)NC(C)CC)nc3n[nH]c(C)c3c2=N)cc1 (configuration not stated)	none
CCOc1ccc(CCNC(=O)CCc2c(C)nc3c(c(C)nn3-c3ccccc3)c2C)cc1OCC	none
Cc1ccc(CNC(=O)c2cc3c(=O)n(C)c4ccccc4c3n2C)o1	USP1-UAF1 inh inconclusive, D1 antagonist -45 (no result: D1 PAM)
CCCCC(=O)Nc1c(C(=O)N2CCN(c3ccccc3)CC2)oc2ccccc12	D1 antagonist -48.1
Cc1cc(C)n(-c2nnc(Nc3ccc(C)c(Cl)c3)c3ccccc23)n1	D1 antagonist -40
CCOC(=O)c1c(-c2ccc(Br)cc2)csc1NC(=O)c1ccc(F)cc1	none
COc1ccc(C(=O)c2sc(Nc3ccccc3)nc2C)cc1	none
COc1ccc(NC(=O)Cn2cc(C(=O)c3ccco3)c3ccccc32)cc1	D1 antagonist -87
O=C(Cc1ccccc1)Nc1ccc(NC(=O)c2cccs2)cc1	D1 antagonist -30
COc1ccc(OC)c(CCNC(=O)c2cc3cccc4c3n2CCS4)c1	none
CCOC(=O)c1c(C)n(C)c2ccc(OC)c(NC(=O)CCN3CCC(Cc4ccccc4)CC3)c12	D1 antagonist -36.1
CCOC(=O)c1ccc(Nc2nc3nonc3nc2Nc2cccc(C)c2C)cc1	USP1-UAF1 inh inconclusive, D1 antagonist -39
COc1ccc(NC(=S)Nc2cc(-c3ccccc3)[nH]n2)cc1Cl	D1 antagonist -79
Cc1ccc(-c2cc(C(=O)N(Cc3ccccc3)Cc3ccco3)no2)cc1F	none
CC(CN1CCNCC1)(NS(=O)(=O)c1ccccc1)c1ccccc1 (configuration not stated)	D1 antagonist -35
Cc1cc(OCCOCCNCc2ccccc2)ccc1C(C)C	D1 ag 63
COc1ccc(C2=NOC(CN3C(=O)c4ccccc4S3(=O)=O)C2)cc1 (configuration not stated)	none
COc1ccccc1CNC(=O)C1CCCN(c2nnc(-n3c(C)ccc3C)s2)C1 (configuration not stated)	none
COc1ccc(OCC(O)CNC(=O)Nc2ccccc2)cc1 (configuration not stated)	none
COc1ccc(NC(=S)Nc2cc(C)[nH]n2)cc1Cl	none
COc1ccccc1C(=O)NC(=S)NNC(=O)c1sc2ccccc2c1Cl	TRHR agonist 36.3, D1 ag 198.9
O=C1C=C(Nc2ccccc2)C(=O)c2ccccc21	USP1-UAF1 inh inconclusive
Cc1cc(-c2ccccc2C(=O)O)on1	none
CCc1ccc(-n2c(=O)c3c(C)c(C(=O)N(C)C)sc3n(CC(=O)NCC3CCCO3)c2=O)cc1 (configuration not stated)	none
Cc1ccc(-c2nn3c(=O)cc(CN4CCN(C(=O)c5ccc(C(C)(C)C)cc5)CC4)nc3s2)cc1	none
Cc1ccccc1NC(=O)c1ccc(CN2CCC(Cc3ccccc3)CC2)cc1	D1 antagonist -57
O=C(NCc1ccccc1Cl)c1ccc2c(c1)NC(=O)C(CS(=O)(=O)Cc1ccc(Cl)cc1)N2 (configuration not stated)	none
O=C1NC(=S)SC1=Cc1ccc(F)cc1	none (no result: TRHR agonist, D1 ag, TRHR PAM, D1 PAM, D1 antagonist)
CC(C)C[C@H]1CN=C(Nc2ccccc2)N1CCc1cccc(F)c1	none (no result: TRHR agonist, D1 ag, TRHR PAM, D1 PAM, D1 antagonist)
COc1ccccc1C(=O)NNC(=S)NC(=O)c1sc2ccccc2c1Cl	D1 ag 213.2
COC(=O)c1ccccc1NC1c2ccccc2C(=O)N1c1cccnc1 (configuration not stated)	none
COc1ccc(-c2ncn(CCC#N)c2[N+](=O)[O-])cc1	TRHR PAM 33.0
CCOC(=O)C(CCCOc1cccc(OC)c1)C(=O)OCC	D1 antagonist -34
O=[N+]([O-])c1ccc(NC(=S)N2CCCC2)cc1	none
Cc1cccc(C)c1NC(=O)c1c[nH]c2ccccc12	D1 antagonist -48
Cc1ccc(NC(=O)CN2C(=O)CCc3cc(S(=O)(=O)N4CCOCC4)ccc32)cc1N(C)C	USP1-UAF1 inh inconclusive
Cc1ccc(SCc2nc(-c3ccc(C(=O)NCCc4ccc(Cl)cc4)cc3)oc2C)cc1	none
Clc1cccc(OCCCCN2CCCCC2)c1	TRHR PAM 34.3
Cc1ccc(OCCN2CCOCC2)cc1C	none
O=C(c1cc(F)ccc1F)C1CCCN(C(=O)CSc2ccccn2)C1 (configuration not stated)	D1 antagonist -39.9
O=[N+]([O-])c1ccc(NC2CCCC2)cc1	none
O=C(NCCc1ccccc1)c1ccc2nc(-c3ccco3)c(-c3ccco3)nc2c1	none

Assay outcomes deposited in PubChem BioAssay by National Center for Advancing Translational Sciences (NCATS).
